A short description of experiment [1]: APR_HepG2_StressKinase_1hr: Apredica 1-hour HepG2 Assay for Stress Kinase (AID 2282906). As to conditions: HepG2 stress kinase (phospho-c-Jun) imaging, actives raise or lower the signal. Put shortly:
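High-content imaging of phospho-c-Jun immunostaining (with Hoechst nuclear identification) after a 1 h exposure of HepG2 cells to 10 concentrations from 0.39 to 200 uM, final DMSO 0.5%. Fitted bidirectionally against DMSO.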

Experiment [2] can be described thus: APR_HepG2_NuclearSize_24hr: Apredica 24-hour HepG2 Assay for Nuclear Size (AID 2282907). As to conditions: high-content imaging, actives raise or lower the signal. The essentials: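 Read-out: nuclear diameter from Hoechst 33342 (2 ug/mL) imaging of fixed HepG2 cells, 20x, six fields/well. Compounds ran at 0.39–200 uM for 24 hr, 0.5% DMSO final. Gain or loss was fitted bidirectionally relative to the DMSO baseline.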

A short description of experiment [3]: APR_HepG2_CellLoss_24hr: Apredica 24-hour HepG2 Assay for Cell Loss (AID 2282908).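 For AC50: fit in both directions so a hit may be cell loss or gain.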 Conditions: high-content imaging. Put shortly: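 Read-out: Hoechst 33342-stained nuclei counted by automated fluorescence imaging after formaldehyde fixation and Triton permeabilization. Ten concentrations, 0.39 to 200 uM, duplicate wells, 0.5% DMSO final. Gain or loss of signal fitted relative to DMSO baseline.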

Experiment [4] can be described thus: APR_HepG2_MicrotubuleCSK_24hr: Apredica 24-hour HepG2 Assay for Microtubule CSK Stabilty (AID 2282909). As to conditions: HepG2 microtubule cytoskeleton imaging, actives raise or lower the signal. Put shortly:
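Read-out: alpha-tubulin immunofluorescence intensity by automated high-content imaging of fixed HepG2 cells after 24 h compound treatment. Ten concentrations, 0.39 to 200 uM, in duplicate; DMSO 0.5% v/v. Taxol positive control; DMSO-normalized bidirectional curve fitting.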

Experiment [5] in a line: APR_HepG2_MitoticArrest_24hr: Apredica 24-hour HepG2 Assay for Mitotic Arrest (AID 2282910). As to conditions: high-content imaging, actives raise or lower the signal. The essentials: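 Treatment lasted 24 hr in the human HepG2 line at 0.39–200 uM, solvent held at 0.5% DMSO. Fixed cells were stained with Hoechst 33342 and anti-phospho-histone H3, imaged at 20x, and analysed by gain- or loss-of-signal fitting against DMSO.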

Experiment [6] can be described thus: APR_HepG2_MitoMembPot_24hr: Apredica 24-hour HepG2 Assay for Mitochondrial Membrane Potential (AID 2282911). Conditions: imaging, actives raise or lower the signal. The essentials:
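Cells are dosed for 24 hr across 0.39 to 200 uM with solvent held at 0.5% DMSO. They are then stained with 250 nM MitoTracker Red CMXRos for 30 min, fixed in 3.7% formaldehyde and imaged.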

A short description of experiment [7]: APR_HepG2_MitoMass_24hr: Apredica 24-hour HepG2 Assay for Mitochondrial Mass (AID 2282912). Conditions: high-content imaging, actives raise or lower the signal. The essentials:
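HepG2, 24 hr dosing, 10 concentrations 0.39–200 uM in duplicate, DMSO 0.5% final. MitoTracker Red CMXRos 250 nM, 30 min pre-fix; 3.7% formaldehyde fix. Imaging-based fluorescence intensity; gain/loss fit vs DMSO baseline.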

Experiment [8] is described as follows: APR_HepG2_CellCycleArrest_72hr: Apredica 72-hour HepG2 Assay for Cell Cycle Arrest (AID 2282914). Conditions: high-content imaging, actives raise or lower the signal. The essentials:
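Read-out is Hoechst-stained nuclear DNA content measured by automated fluorescence imaging (20x, six images per well), fitted in both directions relative to DMSO. Human HepG2 liver cells received 0.39–200 uM compound for 72 hr at 0.5% v/v DMSO.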

The nature of experiment [9]: APR_HepG2_CellLoss_72hr: Apredica 72-hour HepG2 Assay for Cell Loss (AID 2282915). Conditions: high-content imaging. The essentials:
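HepG2 cells were exposed for 72 hr to compounds at 0.39–200 uM (ten concentrations, duplicate) in 0.5% v/v final DMSO. Nuclei were stained with Hoechst 33342 after 3.7% formaldehyde fixation, imaged at 20x, and counted; fits bidirectional versus DMSO.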

A short description of experiment [10]: APR_HepG2_P-H2AX_72hr: Apredica 72-hour HepG2 Assay for H2AX Phosphorylation (AID 2282916).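 Note: phospho-histone H2A.x immunostain intensity per cell marking DNA damage.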 Conditions: imaging, actives raise or lower the signal. The essentials: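 Readout: phospho-H2A.x immunofluorescence (FITC secondary) plus Hoechst nuclear stain, high-content imaging at 20x, six fields/well. HepG2, 72 hr compound exposure, 0.39–200 uM, final DMSO 0.5% v/v. Gain or loss fitted relative to DMSO baseline.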

A short description of experiment [11]: APR_HepG2_MitoMembPot_72hr: Apredica 72-hour HepG2 Assay for Mitochondrial Membrane Potential (AID 2282917). As to conditions: imaging, actives raise or lower the signal. The essentials: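 HepG2 cells exposed 72 h to compounds at 0.39–200 uM (0.5% v/v DMSO, duplicates); MitoTracker Red CMXRos 250 nM loaded 30 min before 3.7% formaldehyde fixation, imaged by HCS fluorescence. Bidirectional fit versus DMSO.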

A short description of experiment [12]: APR_HepG2_MitoticArrest_72hr: Apredica 72-hour HepG2 Assay for Mitotic Arrest (AID 2282918). As to conditions: high-content imaging, actives raise or lower the signal. The essentials:
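Read-out is phospho-histone H3 immunofluorescence with Hoechst nuclear segmentation, imaged at 20x. Human HepG2 liver cells received ten concentrations (0.39–200 uM, final DMSO 0.5% v/v) for 72 hr before fixation. Gain or loss of signal was fitted relative to DMSO.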

The nature of experiment [13]: APR_HepG2_MicrotubuleCSK_72hr: Apredica 72-hour HepG2 Assay for Microtubule CSK Stabilty (AID 2282919). As to conditions: HepG2 microtubule cytoskeleton, high-content imaging, actives raise or lower the signal. The essentials: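 Ten-point dosing (0.39–200 uM, 0.5% DMSO) of HepG2 for 72 hr, with taxol as the cytoskeletal positive control. The cells were formaldehyde-fixed and then stained with alpha-tubulin/Cy5 and Hoechst. Imaging at 20x used a −2 um Z offset for tubulin.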

Experiment [14] can be described thus: APR_HepG2_P-H2AX_24hr: Apredica 24-hour HepG2 Assay for H2AX Phosphorylation (AID 2282920). As to conditions: high-content imaging, actives raise or lower the signal. Put shortly: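 HepG2, 24 hr, cpd 0.39–200 uM (10 conc, duplicate), DMSO 0.5% v/v final. Fix 3.7% formaldehyde, Triton X-100 permeabilize, anti-phospho-H2A.x 1:200 + Hoechst 2 ug/mL. Imaged, bidirectional fit vs DMSO.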

A short description of experiment [15]: APR_HepG2_StressKinase_72hr: Apredica 72-hour HepG2 Assay for Stress Kinase (AID 2282921). As to conditions: HepG2 stress kinase (phospho-c-Jun) imaging, actives raise or lower the signal. Put shortly:
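Phospho-c-Jun immunofluorescence measured by high-content imaging at 20x, six fields per well; bidirectional curve fitting against DMSO as baseline. Dosing: 0.39–200 uM, 72 h, 0.5% DMSO final.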

Experiment [16] in a line: APR_HepG2_StressKinase_24hr: Apredica 24-hour HepG2 Assay for Stress Kinase (AID 2282922). As to conditions: HepG2 stress kinase (phospho-c-Jun) imaging, actives raise or lower the signal. The essentials: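 After 24 hr compound treatment (up to 200 uM, final DMSO 0.5% v/v), HepG2 cells are fixed and multiplex-labeled; phospho-c-Jun intensity is captured by high-content fluorescence imaging and analyzed relative to DMSO.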

The nature of experiment [17]: APR_HepG2_MitoMass_72hr: Apredica 72-hour HepG2 Assay for Mitochondrial Mass (AID 2282924).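 Note: MitoTracker Red CMXRos stain intensity per cell imaged as mitochondrial mass.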 As to conditions: high-content imaging, actives raise or lower the signal. Put shortly:
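Steps: treat HepG2 72 hr (0.39–200 uM, duplicate wells); load MitoTracker Red CMXRos, 250 nM, 30 min; fix with 3.7% formaldehyde, permeabilise with 0.5% Triton X-100; capture images, nuclei via Hoechst 33342; fit bidirectionally against DMSO.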

Experiment [18] in a line: APR_HepG2_NuclearSize_72hr: Apredica 72-hour HepG2 Assay for Nuclear Size (AID 2282925). As to conditions: high-content imaging, actives raise or lower the signal. The essentials:
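Compounds (0.39–200 uM, final DMSO 0.5%) were applied to HepG2 for 72 hr. Cells were then formaldehyde-fixed, permeabilized and labelled with Hoechst 33342. Nuclear diameter was quantified from six images per well.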

Experiment [19] in a line: APR_HepG2_p53Act_24hr: Apredica 24-hour HepG2 Assay for p53 Activation (AID 2282913).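 Note: p53 protein immunofluorescence averaged per cell in HepG2 with Hoechst nuclei.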 As to conditions: high-content imaging, actives raise or lower the signal. The essentials:
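Human HepG2 liver cells; 24 hr cpd treatment, 0.39–200 uM, 0.5% DMSO final. Fixed in 3.7% formaldehyde, permeabilized with 0.5% Triton X-100, stained with anti-p53/Cy5 plus Hoechst 33342. Six images per well at 20x; gain or loss vs DMSO.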

Experiment [20] in a line: APR_HepG2_p53Act_72hr: Apredica 72-hour HepG2 Assay for p53 Activation (AID 2282923).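 Note: average cellular p53 protein immunofluorescence intensity in HepG2 cells.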 Conditions: high-content imaging, actives raise or lower the signal. The essentials:
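Readout: p53 immunofluorescence quantified by automated high-content imaging at 20x, six fields per well, nuclei located via Hoechst. Dosing ran 72 hr over ten concentrations from 0.39 to 200 uM; bidirectional curve fitting against DMSO baseline.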

The structures appear in SMILES notation. Calls of active or inactive are those of the source. Rule for the calls: active = hit-call score of the fitted dose curve at least 0.9, where 1 is the maximum; inactive = score below 0.9.

For orientation: AC50 means the midpoint of the concentration-response curve, whichever way the signal moves. `O=[N+]([O-])c1cc(C(F)(F)F)c(Cl)c([N+](=O)[O-])c1Nc1ncc(C(F)(F)F)cc1Cl`: the AC50 in experiment [1] was 9.87 µM (active); in experiment [3], 49.5 µM (active); in experiment [4], 1.14 µM (active); in experiment [8], 0.676 µM (active); in experiment [9] it was 1.33 µM (active); in experiment [10], 1.13 µM (active). Moreover, the values for the AC50 in experiment [12] and in experiment [13] were 0.767 µM (active) and 100 µM (active), respectively. The result in [2], in experiment [5], in [6], in experiment [7], in experiment [11] and in [14] was inactive. Also, the call in [15], in [16], in [17] and in experiment [18] was inactive.
With `Nc1nc(N)nc(NC2CC2)n1`, the compound was classed as inactive in experiment [2], in experiment [3], in experiment [4], in experiment [5], in [6] and in [7]. Moreover, the call in experiment [19], in experiment [8], in experiment [9], in experiment [10], in experiment [11] and in experiment [12] was inactive. The call in experiment [13], in experiment [14], in experiment [15], in [20], in [17] and in experiment [18] was inactive.
For the compound `CCOP(=O)(NC(C)C)Oc1ccc(SC)c(C)c1` (stereo not given), the call in experiment [2], in [3], in experiment [4], in experiment [5], in [6] and in experiment [19] was inactive. For the same compound, the compound was classed as inactive in experiment [8], in experiment [10], in experiment [12], in experiment [13], in experiment [14] and in [15]. Besides, the compound was classed as inactive in [20], in [17] and in experiment [18]. For the same compound, the AC50 in [9] was 89.2 µM (active); in experiment [11], 50.5 µM (active).
For the compound `CCOC(=O)COc1cc(-c2nn(C)c(OC(F)F)c2Cl)c(F)cc1Cl`, the call in experiment [2], in [3], in experiment [4], in experiment [5], in [6] and in [19] was inactive. Besides, the compound was called inactive in experiment [8], in [9], in [10], in experiment [11], in [12] and in [13]. In addition, the outcome in [14], in [15], in [16], in experiment [20], in [17] and in experiment [18] was inactive.
For the compound `CCC(=O)Nc1ccc(Cl)c(Cl)c1`, the call in [2], in experiment [3], in [4], in experiment [5], in experiment [6] and in experiment [19] was inactive. Also, the result in [8], in experiment [9], in experiment [10], in experiment [11], in experiment [12] and in [13] was inactive. For the same compound, the compound was classed as inactive in experiment [14], in [15], in experiment [20], in experiment [17] and in experiment [18].
Turning to `CN1COCN(Cc2cnc(Cl)s2)C1=N[N+](=O)[O-]`, the call in experiment [2], in experiment [3], in experiment [4], in [5], in experiment [6] and in [7] was inactive. The result in [19], in [8], in experiment [9], in [10], in [11] and in experiment [12] was inactive. Also, the compound was classed as inactive in experiment [13], in experiment [14], in experiment [15], in experiment [16], in [20] and in experiment [17]. The compound was called inactive in [18].
For the compound `CCCSP(=O)(OCC)Oc1ccc(Br)cc1Cl` (stereo not given), the compound was called inactive in experiment [2], in experiment [5], in [6], in [19], in experiment [8] and in [10]. For the same compound, the compound was classed as inactive in experiment [11], in experiment [12], in experiment [14], in experiment [15], in experiment [16] and in [20]. The compound was classed as inactive in [17] and in experiment [18]. Further, the AC50 in experiment [3] is 108 µM (active); in experiment [4], 113 µM (active); in experiment [9], 114 µM (active); in [13] it was 113 µM (active).

The values above are taken from PubChem BioAssay (EPA / NIEHS).
